The structures appear in SMILES notation. Records with an inconclusive call do not appear. Entries that show only a call come without a potency. The source made the active and inactive calls. The call rests on the fitted dose curve; in most records, active means well fitted cell-killing curve with a large enough effect; inconclusive means small, poorly fitted or top-dose-only effect, or effect the other way; inactive means flat fitted curve, though single readings scatter.
Potency means the concentration at half of the fitted maximal effect.

This experiment concerns CAOV3. Kind of experiment: Primary qHTS to identify gynecologic anti-cancer compounds using libraries of approved drugs and bioactive compounds (AID 1345084). Further: nearly all actives have a fitted effect of over 55% in size. The settings on record: Gynecologic cancer cell panel viability, ATPlite luminescence, 48 h; series mostly up to 57.5 µM. From the text:
National Center for Advancing Translational Sciences [NCATS] Assay Overview: Chemotherapeutic drug responses vary from cancer to cancer and from patient to patient. These variations could be caused by a number of factors including patient genomic background, tumor mutations, tumor heterogeneity, and aspects of drug treatment. Chemotherapeutic drug resistance is also a common issue and can lead to ineffective treatment and patient death. Here we have profiled the cell killing effects of thousands of compounds to characterize the responses in three gynecological cancers, identify cancer-selective compounds, and understand the diversity of responses to these compounds from pan-cancer suppressors to single cell line selective compounds. In this assay, we screened a 7,914 compound drug library that included approved drug and bioactive compounds in six ovarian, three cervical, and […] placental cancer cell lines using the ATPlite assay for cell viability. […] The cervical cancer cell lines included HeLa, Ca Ski, and C-33 A. The placental cancer cell lines included JEG-3. HEK 293T cells were used as the control cell line to determine the selectivity index. ATPlite is a luminescence based assay reliant on the conversion of a luciferase substrate to light in the presence of ATP. As a cytotoxic compound will suppress growth and decrease the number of cells, the concentration of ATP will decrease, and less light signal will be detected in the well.
Assay Protocol Summary: 1,000 cells in 4 uL of media were dispensed into white, solid bottom 1536-well plates using a Multidrop Combi (Thermo Scientific). The Assay plates were incubated for 16 hours at 37 C with 5% CO2 in assay plates, followed by the addition of 23 nL of DMSO or drug dissolved in DMSO. Each compound was assayed in five concentrations (0.092, 0.46, 2.3, 11.5, and 57.5 uM), using the automated Wako 1536 Pin Tool workstation and incubated at 37 C with 5% CO2 48 hours. 4 uL of ATPlite, the ATP monitoring reagent, was then added to the each well of the assay plates using the Multidrop Combi reagent dispenser followed by incubation for 15 minutes at room temperature. The resulting luminescence was measured using the ViewLux plate reader.
In general terms: In qHTS, concentration-response curves come from the screen itself.
As to `Cn1cnc2c(F)c(Nc3ccc(Br)cc3F)c(C(=O)NOCCO)cc21`, the Potency result is “inactive”. For the compound `Cc1ccc(-n2[nH]c(C)c(N=Nc3cccc(-c4cccc(C(=O)O)c4)c3O)c2=O)cc1C`, the Potency result is “inactive”.

Take `C[C@H](O)[C@@H]1C(=O)N2C(C(=O)O)=C(S[C@@H]3CN[C@H](CNS(N)(=O)=O)C3)[C@@H](C)[C@@H]12`: the Potency entry is “inactive”. Take `N[C@H]1CN(c2c(F)cc3c(=O)c(C(=O)O)cn(C4C[C@@H]4F)c3c2Cl)CC12CC2` (stereo partly drawn): the Potency result is “inactive”. Regarding `CCn1c(=O)c2c(nc(C=Cc3ccc(OC)c(OC)c3)n2C)n(CC)c1=O`, the Potency result is “inactive”. Consider `CC(O)(C#Cc1ccc2c(c1)N(c1nc(N)ncc1Cl)CC2)c1nccs1` (stereo not drawn), for which the Potency result was “inactive”. Consider `CN(C)CC(=O)N1CCC(c2ccc(NC(=O)c3ncc(C#N)[nH]3)c(C3=CCCCC3)c2)CC1`, for which the Potency entry is “inactive”. With `C=CC(=O)Nc1ccc2ncnc(Nc3ccc(OCc4cccc(F)c4)c(Cl)c3)c2c1`, the Potency was 35.5 µM (active).

For `COc1ccc(S(=O)(=O)Nc2cccnc2Nc2ccc(O)cc2)cc1`, the Potency result is “inactive”.

Take `CC1(C)O[C@@H]2C[C@H]3[C@@H]4CCC5=CC(=O)C=C[C@]5(C)[C@@H]4[C@@H](O)C[C@]3(C)[C@]2(C(=O)CO)O1`: the Potency entry was “inactive”. `CCC[C@H]1C[C@H](C(=O)N[C@@H]([C@@H]2O[C@@H](SC)[C@@H](O)[C@@H](O)[C@@H]2O)[C@H](C)Cl)N(C)C1`: the Potency result is “inactive”. With `c1ccc2c(Oc3nc(Nc4ccc(N5CCOCC5)cc4)c4ncn(C5CCCCC5)c4n3)cccc2c1`, the Potency entry was “inactive”. In the case of `Cc1cn([C@@H]2O[C@H](CO)[C@@H](O)[C@H]2F)c(=O)[nH]c1=O`, the Potency result is “inactive”. On to `FC(F)(F)c1ccc(Nc2nc3ccc(Oc4ccnc(-c5ncc(C(F)(F)F)[nH]5)c4)cc3[nH]2)cc1`, for which the Potency result is “inactive”. Take `CN1CCc2c(c3ccccc3n2Cc2ccc(C(=O)NO)cc2)C1`: the Potency entry is “inactive”. Regarding `Cc1coc2c1C(=O)C(=O)c1c-2ccc2c(C)cccc12`, the Potency entry is “inactive”. With `c1cncc(CN2CCC(n3ncc4c(N5CCOCC5)nc(-c5ccc6[nH]ccc6c5)nc43)CC2)c1`, the Potency is 28.2 µM (active). With `CCOC(=O)[C@@H](N)Cc1ccc(-c2cc(O[C@H](c3ccc(Cl)cc3-n3ccc(C)n3)C(F)(F)F)nc(N)n2)cc1`, the Potency result is “inactive”.

For the compound `C[C@H]1[C@@H](OC(=O)CCC(=O)O)O[C@@H]2O[C@@]3(C)CC[C@@H]4[C@H](C)CC[C@@H]1[C@@]24OO3`, the Potency entry is “inactive”. For `O=C(Nc1cc2cc[nH]c2cn1)c1ccccc1`, the Potency was 1.78 µM (active). In the case of `CCN(CC)Cc1ccc2cc(COC(=O)Nc3ccc(C(=O)NO)cc3)ccc2c1`, the Potency was 7.94 µM (active).

Turning to `C[N+]1(C)[C@@H]2C[C@@H](OC(=O)C(O)(c3cccs3)c3cccs3)C[C@H]1[C@@H]1O[C@@H]12`, the Potency result is “inactive”. As to `CC(C)C[C@H](NC(=O)[C@@H](NC(=O)c1cccc(-c2ccccc2)n1)[C@@H](C)O)B(O)O`, the Potency was 0.282 µM (active).

In the case of `CC(C)n1cnc2c(NCCc3ccc(O)cc3)nc(-c3csc4ccccc34)nc21`, the Potency entry was “inactive”. In the case of `CS(=O)(=O)N1CCc2c(-c3cnc(N)nc3)nc(N3CCOCC3)nc21`, the Potency result was “inactive”. Consider `CCCCOc1ccc(C(=O)Nc2ccc(F)cc2F)cc1`, for which the Potency entry was “inactive”.

As to `CC1=C(C(=O)Nc2cc3cn[nH]c3cc2F)C(c2ccc(Cl)cc2F)N=C(c2ccnc(Cl)c2)N1` (stereo not drawn), the Potency entry was “inactive”. For the compound `Oc1ccc([C@@H]2Oc3ccc(O)cc3[C@@H]3CCC[C@@H]32)cc1`, the Potency result was “inactive”.

Consider `Cc1ccccc1C(=O)Nc1ccc(C(=O)N2CCCC(O)c3cc(Cl)ccc32)c(C)c1` (stereo not drawn), for which the Potency entry is “inactive”. For `O=C(O)c1ccc(Nc2ncc3c(n2)-c2ccc(Cl)cc2C(c2c(F)cccc2F)=NC3)cc1`, the Potency entry was “inactive”. For the compound `Cc1cnc(Nc2ccc(CN3CCOCC3)cc2)nc1Nc1cccc(S(=O)(=O)NC(C)(C)C)c1`, the Potency was 7.94 µM (active). As to `Nc1ccn(C2CO[C@H](CO)O2)c(=O)n1` (stereo partly drawn), the Potency entry is “inactive”. Regarding `O=C(Nc1ccc(Oc2ccnc3[nH]ccc23)c(F)c1)c1cccn(-c2ccc(F)cc2)c1=O`, the Potency result was “inactive”.
